Measured values reported in PubChem BioAssay (Tox21).
Results filed as inconclusive are left out. Activity calls are given as the source filed them. Calls come from the whole dose curve; as a rule, active = well fitted inhibition curve with a large enough effect in the repeat runs; inconclusive = weak or mixed curves, or effect the other way; inactive = no such curve, though single readings can be large or run the other way.

molecular target: Nuclear receptor ROR-gamma (Homo sapiens) (UniProt P51449); assay: qHTS assay to identify small molecule antagonists of the retinoid-related orphan receptor gamma (ROR-gamma) signaling pathway (AID 1159521; note: nearly all actives have a fitted effect of over 50% in size; for activity change, negative = inhibition: top concentration of the series differs between compounds); details: Tet-on RORgamma CHO cells, RORE-luciferase, 16 h; series mostly up to 92.4 µM; activity change, negative = inhibition: at the top concentration
Source text: U.S. Tox21 Program National Center for Advancing Translational Sciences [NCATS] NIH Chemical Genomics Center [NCGC] U.S. Environmental Protection Agency [EPA] National Institutes of Environmental Health Sciences [NIEHS] National Toxicology Program [NTP] U.S. Food and Drug Administration [FDA] Tox21 Assay Overview: Nuclear steroid hormone receptors are involved in many biological processes including inflammatory responses, cell proliferation, and apoptosis. Environmental factors or compounds disrupting these nuclear receptor pathways and gene expression may promote susceptibility to immunotoxicants and autoimmune diseases. One important group of these expression factors are the retinoid-related orphan receptors. To assess compounds that may interfere with the retinoid-related orphan receptor gamma (ROR-gamma) transcription factor, a cell-based luciferase assay was used. The CHO cell-based assay utilizes a TET-inducible ROR expression factor and ROR response element-LUC reporter gene. Reporter gene activity was induced using Doxycycline Hyclate and measured after 16 hr incubation. Tet-on ROR gamma CHO cells were used to screen against the Tox21 10K compound library for ROR gamma antagonists by quantification of decreased reporter gene activity in terms of decreased luminescence.
Tox21 Assay Protocol Summary: Tet-on ROR gamma CHO cells were dispensed at 1,000 cells in 4 uL of culture medium per well into white wall/solid bottom 1536-well plates using a Multidrop Combi (Thermo Scientific, Waltham, MA) dispenser. Following incubation at 37 C and 5% CO2 for 4 hr, 23 nL of compounds dissolved in DMSO, positive controls or DMSO only were transferred by a Pintool station (Kalypsys, San Diego, CA) and after 2 hr incubation at 37 C, one ul of 1 uM (final concentration) of Doxycycline Hyclate was added to all the wells by using a Flying Reagent Dispenser (FRD) (Aurora Discovery, San Diego, CA). After 16 hr incubation at 37 C and 5% CO2, 5 uL of ONE-Glo reagent (Promega Corporation, Madison, WI) was added to each assay plate using FRD. After 30 min incubation at room temperature, luminescence was quantified on a ViewLux plate reader (Perkin Elmer, Waltham, MA).
% is set by controls: 0 for no effect and ±100 for the full control effect; potency is the fitted concentration of half-maximal effect.

Compound	activity change, negative = inhibition	Potency
CCCCCCCCCCCCCCNCCO	-7.62% [at 42.5 µM] (inactive)	–
C[C@@H]1CC[C@H]2C(C)(C)[C@H]3C[C@@]12CC[C@@]3(C)O	-15% (inactive)	–
Cn1cccc1	21.4% (inactive)	–
COc1cc(C(=O)NS(=O)(=O)c2ccccc2C)ccc1Cc1cn(C)c2ccc(NC(=O)OC3CCCC3)cc12	-14.1% [at 42.5 µM] (inactive)	–
CCCCCCCCCC(=O)N(C)C	28.5% (inactive)	–
Cc1cc2c(C(C)C)c(O)c(O)c(C=O)c2c(O)c1-c1c(C)cc2c(C(C)C)c(O)c(O)c(C=O)c2c1O	–	10.6 µM (active)
CCc1ccc(C)nc1	5.6% (inactive)	–
CCOC(=O)COc1ccc(C)cc1	7.48% (inactive)	–
C=CC(C)C#N (stereo not given)	-4.55% (inactive)	–
N#CSCSc1nc2ccccc2s1	–	13.7 µM (active)
COc1cccc(O)c1	4.49% (inactive)	–
O=C[C@H](O)[C@H](O)[C@H](O)CO	0.841% (inactive)	–
C=CC(C)(CCC=C(C)C)OC(=O)/C=C/c1ccccc1 (stereo not given)	-0.915% (inactive)	–
CCOB(OCC)OCC	8.65% (inactive)	–
Clc1ccc(C(Cn2ccnc2)OCc2ccsc2Cl)c(Cl)c1 (stereo not given)	–	23.7 µM (active)
CCc1cccc(C)c1	10.1% (inactive)	–
OCCCc1cccnc1	8.27% (inactive)	–
CC(=O)Oc1ccc(C2(c3ccc(OC(C)=O)cc3)Oc3ccccc3NC2=O)cc1	–	26.6 µM (active)
CC(C)=CCCC(C)O (stereo not given)	-12.1% (inactive)	–
CCCCCCCCCCOCC(O)CN (stereo not given)	–	26.6 µM (active)

Compound	activity change, negative = inhibition	Potency
Cc1ccc(N)cc1O	37.6% (inactive)	–
O=S(O)O	7.25% [at 19 µM] (inactive)	–
CCOC(/C=C(\C)CCC=C(C)C)OCC	13.5% (inactive)	–
CC(C)=CCCC(C)CCOC(=O)C(C)C (stereo not given)	-2.76% (inactive)	–
Cn1cnc2ncnc(N)c21	22.8% [at 42.5 µM] (inactive)	–
Cc1cncc(C)c1	2.83% (inactive)	–
O=C(Nc1ccc(Cl)c(Cl)c1)c1cc(Cl)cc(Cl)c1O	–	2.17 µM (active)
CN1CN(C)CN(C)C1	-9.36% (inactive)	–
CCCOc1sc(C(=O)N2CCC(c3cc(CN)ccc3F)CC2)c(C)c1Br	–	28.1 µM (active)
CCC(C)C(=O)OC (stereo not given)	4.11% (inactive)	–
SCCCCCCCCS	-1.16% (inactive)	–
CO[Si](CCC1CCC2OC2C1)(OC)OC (stereo not given)	7.38% (inactive)	–
C[C@@]12C(=O)OC(=O)[C@]1(C)C1CCC2O1	–	4.22 µM (active)
C=CC(=O)OCC(O)COc1ccccc1 (stereo not given)	–	61.1 µM (active)
CN(Cc1cc(Br)cc(Br)c1N)C1CCCCC1	-10.3% [at 42.5 µM] (inactive)	–
CCN(CC)CCOc1ccc(C(O)(Cc2ccc(Cl)cc2)c2ccc(C)cc2)cc1 (stereo not given)	–	29.8 µM (active)
O=C(NO)c1ccccc1	119% (inactive)	–
O=C1C=CC(=O)N1c1ccccc1	–	7.7 µM (active)
C=C(C)CCCC	4.44% (inactive)	–
CCC(C)c1cc([N+](=O)[O-])cc([N+](=O)[O-])c1OC(=O)OC(C)C (stereo not given)	–	19.3 µM (active)
